# In the supplement of paper PMC8728848:
# The entries come from a sample that favours the strongest signals as a whole.
# B1: RobpsCRA (Robinia pseudoacacia) (protein)
# chain: IKGGYWYSGSGLAVSDINPSHFTHLFCAFADLDPNTNKLTISSSNAAAFSTFTQTVRAKNPSVKTLLSIGGGGGRALAAVFANMASQASRRKSFIDSSIQLARRNNFHGLDLDWEYPSSDIDKTNFASLIREWRAAVATESSTSGTPALLLSAAVGGSDQITPLKYYPGEAIANNLDWVNVMTYDLYTSDSYPTLTQPPAPLFYPRGIFSADEGITKWIQSGVPESKLALGLPFYGFKWRLSDPNNHGLFAPATQGLGAVKYKDIVNTGGQVEFDSTYVTNYCFKGTDWYGYDDTQSISAKVAYAKQRGLFGYFAWHIEQDSNWALS
# How the values were obtained:
# Assay in all cases: glycan array binding signal (z-score within array); higher = stronger binding
# Settings in all cases: glycan notation: IUPAC condensed, linker removed
# [1] = molecular target: Gal(b1-4)GlcNAc(b1-2)[Gal(b1-4)GlcNAc(b1-6)]Man(a1-6)[Gal(b1-4)GlcNAc(b1-2)Man(a1-3)]Man(b1-4)GlcNAc(b1-4)[Fuc(a1-6)]GlcNAc
# Method in brief: (§1)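 Glycan array data were curated from 3228 arrays in the Consortium for Functional Glycomics database and kept only where the protein sequence was available. Glycan names were converted to IUPAC-condensed notation, and columns mapping to the same glycan were averaged. The binding signal is a within-array Z-score, averaged across arrays of the same protein sequence at different concentrations or buffers and across linkers. Negative Z-scores can be read as non-binding.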
# [2] = molecular target: Gal(b1-4)GlcNAc(b1-3)Gal(b1-4)GlcNAc(b1-2)Man(a1-3)[Gal(b1-4)GlcNAc(b1-3)Gal(b1-4)GlcNAc(b1-2)Man(a1-6)]Man(b1-4)GlcNAc(b1-4)GlcNAc
# Method in brief: as §1
# [3] = molecular target: Gal(b1-4)GlcNAc(b1-3)Gal(b1-4)GlcNAc(b1-3)Gal(b1-4)GlcNAc(b1-3)Gal(b1-4)GlcNAc(b1-3)Gal(b1-4)GlcNAc(b1-3)Gal(b1-4)GlcNAc(b1-2)Man(a1-3)[Gal(b1-4)GlcNAc(b1-3)Gal(b1-4)GlcNAc(b1-3)Gal(b1-4)GlcNAc(b1-3)Gal(b1-4)GlcNAc(b1-3)Gal(b1-4)GlcNAc(b1-3)Gal(b1-4)GlcNAc(b1-2)Man(a1-6)]Man(b1-4)GlcNAc(b1-4)GlcNAc
# Method in brief: as §1
# [4] = molecular target: Gal(b1-4)GlcNAc(b1-3)GalNAc
# Method in brief: as §1
# [5] = molecular target: Gal3S(b1-4)[Fuc(a1-3)]Glc6S
# Method in brief: as §1
# GalNAc(b1-3)GlcNAc = molecular target: GalNAc(b1-3)GlcNAc
# Method in brief: as §1
# GalNAc(b1-4)Gal(b1-4)Glc = molecular target: GalNAc(b1-4)Gal(b1-4)Glc
# Method in brief: as §1
# [6] = molecular target: GlcA3S(b1-3)Gal(b1-4)GlcNAc(b1-3)Gal(b1-4)Glc
# Method in brief: as §1
# [7] = molecular target: GlcNAc(a1-4)Gal(b1-4)GlcNAc(b1-3)Gal(b1-4)GlcNAc
# Method in brief: as §1
# [8] = molecular target: GlcNAc(b1-2)Man(a1-3)[GlcNAc(b1-4)][GlcNAc(b1-2)Man(a1-6)]Man(b1-4)GlcNAc(b1-4)GlcNAc
# Method in brief: as §1
# GlcNAc(b1-3)Fuc = molecular target: GlcNAc(b1-3)Fuc
# Method in brief: as §1
# [9] = molecular target: GlcNAc(b1-3)Gal(b1-4)GlcNAc(b1-2)Man(a1-3)[GlcNAc(b1-3)Gal(b1-4)GlcNAc(b1-2)Man(a1-6)]Man(b1-4)GlcNAc(b1-4)GlcNAc
# Method in brief: as §1
# [10] = molecular target: GlcNAc(b1-3)Gal(b1-4)GlcNAc(b1-2)[GlcNAc(b1-3)Gal(b1-4)GlcNAc(b1-6)]Man(a1-6)[GlcNAc(b1-3)Gal(b1-4)GlcNAc(b1-2)Man(a1-3)]Man(b1-4)GlcNAc(b1-4)GlcNAc
# Method in brief: as §1
# [11] = molecular target: GlcNAc(b1-3)Gal(b1-4)GlcNAc(b1-3)Gal(b1-4)GlcNAc(b1-3)Gal(b1-4)GlcNAc(b1-3)Gal(b1-4)GlcNAc(b1-2)[GlcNAc(b1-3)Gal(b1-4)GlcNAc(b1-3)Gal(b1-4)GlcNAc(b1-3)Gal(b1-4)GlcNAc(b1-3)Gal(b1-4)GlcNAc(b1-6)]Man(a1-6)[GlcNAc(b1-3)Gal(b1-4)GlcNAc(b1-3)Gal(b1-4)GlcNAc(b1-3)Gal(b1-4)GlcNAc(b1-3)Gal(b1-4)GlcNAc(b1-2)Man(a1-3)]Man(b1-4)GlcNAc(b1-4)[Fuc(a1-6)]GlcNAc
# Method in brief: as §1
# [12] = molecular target: GlcNAc6S(b1-3)Gal(b1-4)GlcNAc
# Method in brief: as §1
# [13] = molecular target: Man(a1-2)Man(a1-3)[Man(a1-2)Man(a1-6)]Man(a1-6)[Man(a1-2)Man(a1-2)Man(a1-3)]Man
# Method in brief: as §1
# MurNAc(b1-4)GlcNAc = molecular target: MurNAc(b1-4)GlcNAc
# Method in brief: as §1
# [14] = molecular target: Neu5Ac(a2-3)Gal(b1-3)GalNAc(b1-4)[Neu5Ac(a2-8)Neu5Ac(a2-3)]Gal(b1-4)Glc
# Method in brief: as §1
# [15] = molecular target: Neu5Ac(a2-3)Gal(b1-3)GlcNAc
# Method in brief: as §1
# [16] = molecular target: Neu5Ac(a2-3)Gal(b1-3)[Neu5Ac(a2-6)]GlcNAc(b1-3)[Fuc(a1-3)[Gal(b1-4)]GlcNAc(b1-6)]Gal(b1-4)Glc
# Method in brief: as §1
# [17] = molecular target: Neu5Ac(a2-3)Gal(b1-4)GlcNAc(b1-2)[Neu5Ac(a2-3)Gal(b1-4)GlcNAc(b1-6)]Man(a1-6)[Neu5Ac(a2-3)Gal(b1-4)GlcNAc(b1-2)Man(a1-3)]Man(b1-4)GlcNAc(b1-4)GlcNAc
# Method in brief: as §1
# [18] = molecular target: Neu5Ac(a2-3)Gal(b1-4)GlcNAc(b1-6)[Neu5Ac(a2-3)Gal(b1-3)]GalNAc
# Method in brief: as §1
# [19] = molecular target: Neu5Ac(a2-3)Gal(b1-4)[Fuc(a1-3)]GlcNAc(b1-3)GalNAc
# Method in brief: as §1
# [20] = molecular target: Neu5Ac(a2-6)Gal(b1-4)GlcNAc(b1-2)Man(a1-6)[Man(a1-3)]Man(b1-4)GlcNAc(b1-4)GlcNAc
# Method in brief: as §1
# [21] = molecular target: Neu5Ac(a2-8)Neu5Ac(a2-3)[Gal(b1-3)GalNAc(b1-4)]Gal(b1-4)Glc
# Method in brief: as §1
binder,measurement,setting,value
B1,glycan array binding signal (z-score),[1],1.6
same,glycan array binding signal (z-score),[2],1.01
same,glycan array binding signal (z-score),[3],2.18
same,glycan array binding signal (z-score),[4],0.32
same,glycan array binding signal (z-score),[5],1.65
same,glycan array binding signal (z-score),GalNAc(b1-3)GlcNAc,0.418
same,glycan array binding signal (z-score),GalNAc(b1-4)Gal(b1-4)Glc,0.371
same,glycan array binding signal (z-score),[6],2.45
same,glycan array binding signal (z-score),[7],1.54
same,glycan array binding signal (z-score),[8],-0.359
same,glycan array binding signal (z-score),GlcNAc(b1-3)Fuc,-0.426
same,glycan array binding signal (z-score),[9],-0.142
same,glycan array binding signal (z-score),[10],1.5
same,glycan array binding signal (z-score),[11],1.28
same,glycan array binding signal (z-score),[12],-0.663
same,glycan array binding signal (z-score),[13],0.574
same,glycan array binding signal (z-score),MurNAc(b1-4)GlcNAc,-0.389
same,glycan array binding signal (z-score),[14],-0.829
same,glycan array binding signal (z-score),[15],0.156
same,glycan array binding signal (z-score),[16],-0.376
same,glycan array binding signal (z-score),[17],-0.526
same,glycan array binding signal (z-score),[18],-0.478
same,glycan array binding signal (z-score),[19],1.49
same,glycan array binding signal (z-score),[20],1.67
same,glycan array binding signal (z-score),[21],0.946
